Experiment [1] is described as follows: NCI Yeast Anticancer Drug Screen. Data for the rad50 strain (AID 155).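 Note: 0% = growth of vehicle-only cultures of the same strain.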 Conditions: S. cerevisiae rad50 strain growth inhibition, active compounds read high. Put shortly: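 Inhibition values express reduced yeast growth in compound-treated cultures relative to vehicle-treated controls.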
The nature of experiment [2]: NCI Yeast Anticancer Drug Screen. Data for the mec2-1 strain (AID 157). Conditions: S. cerevisiae mec2-1 strain, active compounds read high. Put shortly:
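mec2-1 yeast strain, carrying an alteration in DNA damage repair or cell cycle control, was exposed to compounds; growth inhibition was measured relative to vehicle-treated controls.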

A short description of experiment [3]: NCI Yeast Anticancer Drug Screen. Data for the sgs1 mgt1 strain (AID 161).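 Note: 0% = growth of cultures given vehicle only.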 The conditions noted are these: S. cerevisiae sgs1 mgt1 strain, active compounds read high. Put shortly:
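Yeast cells carrying a defined DNA-repair defect were exposed to test compounds. Growth inhibition was measured relative to vehicle-treated controls.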

A short description of experiment [4]: NCI Yeast Anticancer Drug Screen. Data for the cln2 rad14 strain (AID 165).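 Note: 0% = growth equal to vehicle treated cultures.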 Conditions: S. cerevisiae cln2 rad14 strain, active compounds read high. A digest of the protocol: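 Yeast carrying cln2 and rad14 alterations (cell cycle control and DNA damage repair) were exposed to compounds. Growth inhibition was measured against vehicle-treated controls.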
A short description of experiment [5]: NCI Yeast Anticancer Drug Screen. Data for the bub3 strain (AID 167). Conditions: S. cerevisiae bub3 mutant strain, active compounds read high. A digest of the protocol: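 Steps: expose the mutant yeast strain to compound; grow alongside vehicle-treated cultures; measure growth; express inhibition against the vehicle cultures.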
A short description of experiment [6]: NCI Yeast Anticancer Drug Screen. Data for the mlh1 rad18 strain (AID 175). Conditions: S. cerevisiae mlh1 rad18 strain growth inhibition, active compounds read high. A digest of the protocol: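 Growth inhibition of the yeast strain was measured after compound exposure and expressed relative to vehicle-treated controls. The strain carries defined defects in DNA damage repair.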

The mark [7] stands for this setting: at 5.0 µM (retest, dose inferred, filed as 0.5).
The mark [8] stands for this setting: at 50.0 µM (retest, dose inferred, filed as 5.0).

Structures are written as SMILES. The panel holds about 79,000 compounds, 15% with a hit somewhere; the sample as a whole holds those more often. Unmarked numbers belong to inactive results. Calls of active or inactive are those of the source. Cut-off read from the data, not from the text of the source: active = growth inhibition above about 70%; inactive = the rest.

For the molecule `COc1ccc(/C=C2\CN(C)C/C(=C\c3ccc(OC)cc3)C2=O)cc1`, the growth inhibition in experiment [1] (setting [7]) is 22%; in experiment [1] (setting [8]) it was 75% (active); in experiment [1] (at 50.0 µM) it was 14.2%; in experiment [2] (setting [7]), 18%; in experiment [2] (setting [8]) it was 79% (active); in experiment [2] (at 50.0 µM), 21.6%. Besides, the growth inhibition in experiment [3] (setting [7]) is 3%; in experiment [3] (setting [8]), 87% (active); in experiment [3] (at 50.0 µM), 31.9%; in experiment [4] (setting [7]) it was 15%; in experiment [4] (setting [8]) it was 70% (active); in experiment [4] (at 50.0 µM), 38.8%. The growth inhibition is 3% in experiment [5] (setting [7]); 85% (active) in experiment [5] (setting [8]); 30.8% in experiment [5] (at 50.0 µM); 25% in experiment [6] (setting [7]); 87% (active) in experiment [6] (setting [8]); 26.9% in experiment [6] (at 50.0 µM).
In the case of `CCCCN(C)N=Nc1c(C(N)=O)n[nH]c1C(C)C`, the growth inhibition in experiment [1] (setting [7]) is 14%; in experiment [1] (setting [8]) it was 84% (active); in experiment [1] (at 50.0 µM) it was 79.7% (active); in experiment [2] (setting [7]), -8%; in experiment [2] (setting [8]), 21%; in experiment [2] (at 50.0 µM), 24.4%. The growth inhibition in experiment [3] (setting [7]) was -4%; in experiment [3] (setting [8]), 52%; in experiment [3] (at 50.0 µM) it was 29.4%; in experiment [4] (setting [7]) it was -3%; in experiment [4] (setting [8]) it was -5%; in experiment [4] (at 50.0 µM), 1.15%. Further, the growth inhibition in experiment [5] (setting [7]) was -4%; in experiment [5] (setting [8]), -10%; in experiment [5] (at 50.0 µM), -24.2%; in experiment [6] (setting [7]), 29%; in experiment [6] (setting [8]), 80% (active); in experiment [6] (at 50.0 µM) it was 57.6%.
Consider `CN(/N=C\c1ccc2ccccc2c1)C1=NCCCN1`, for which the growth inhibition in experiment [1] (setting [7]) was 97% (active); in experiment [1] (setting [8]), 68%; in experiment [1] (at 50.0 µM), 56.8%; in experiment [2] (setting [7]), 99% (active); in experiment [2] (setting [8]) it was 67%; in experiment [2] (at 50.0 µM), 33.6%. The growth inhibition in experiment [3] (setting [7]) was 98% (active); in experiment [3] (setting [8]) it was 56%; in experiment [3] (at 50.0 µM), 49.6%; in experiment [4] (setting [7]), 97% (active); in experiment [4] (setting [8]), 66%; in experiment [4] (at 50.0 µM) it was 7.7%. Besides, the growth inhibition in experiment [5] (setting [7]) was 98% (active); in experiment [5] (setting [8]), 96% (active); in experiment [5] (at 50.0 µM), 99.2% (active); in experiment [6] (setting [7]) it was 97% (active); in experiment [6] (setting [8]), 79% (active); in experiment [6] (at 50.0 µM), 60.9%.
In the case of `CN(C)CCCN1c2ccc3ccccc3c2Sc2cccc(Cl)c21`, the growth inhibition in experiment [1] (setting [7]) is 7%; in experiment [1] (setting [8]) it was 99% (active); in experiment [1] (at 50.0 µM) it was 98.3% (active); in experiment [2] (setting [7]) it was 19%; in experiment [2] (setting [8]) it was 99% (active); in experiment [2] (at 50.0 µM) it was 97.3% (active). For the same molecule, the growth inhibition was -1% in experiment [3] (setting [7]); 99% (active) in experiment [3] (setting [8]); 97.9% (active) in experiment [3] (at 50.0 µM); 2% in experiment [4] (setting [7]); 99% (active) in experiment [4] (setting [8]); 96% (active) in experiment [4] (at 50.0 µM). In addition, the growth inhibition in experiment [5] (setting [7]) is 17%; in experiment [5] (setting [8]) it was 99% (active); in experiment [5] (at 50.0 µM), 8.95%; in experiment [6] (setting [7]) it was 25%; in experiment [6] (setting [8]), 99% (active); in experiment [6] (at 50.0 µM), 98.2% (active).
With `c1ccc([P+](C[P+](c2ccccc2)(c2ccccc2)c2ccccc2)(c2ccccc2)c2ccccc2)cc1`, the growth inhibition was 98% (active) in experiment [1] (setting [7]); 99% (active) in experiment [1] (setting [8]); 47.4% in experiment [1] (at 50.0 µM); 98% (active) in experiment [2] (setting [7]); 100% (active) in experiment [2] (setting [8]); 99.5% (active) in experiment [2] (at 50.0 µM). The growth inhibition is 98% (active) in experiment [3] (setting [7]); 99% (active) in experiment [3] (setting [8]); 58.4% in experiment [3] (at 50.0 µM); 97% (active) in experiment [4] (setting [7]); 99% (active) in experiment [4] (setting [8]); 99.4% (active) in experiment [4] (at 50.0 µM). The growth inhibition is 98% (active) in experiment [5] (setting [7]); 99% (active) in experiment [5] (setting [8]); 99.7% (active) in experiment [5] (at 50.0 µM); 98% (active) in experiment [6] (setting [7]); 99% (active) in experiment [6] (setting [8]); 99.5% (active) in experiment [6] (at 50.0 µM).
`[O-][n+]1c2c(cc3ccccc31)Cc1ccccc1-2`: the growth inhibition in experiment [1] (setting [7]) is 2%; in experiment [1] (setting [8]), 31%; in experiment [1] (at 50.0 µM) it was 21.7%; in experiment [2] (setting [7]), 3%; in experiment [2] (setting [8]), 19%; in experiment [2] (at 50.0 µM), 35%. Besides, the growth inhibition in experiment [3] (setting [7]) is -3%; in experiment [3] (setting [8]), 5%; in experiment [3] (at 50.0 µM), -22.6%; in experiment [4] (setting [7]), 4%; in experiment [4] (setting [8]), 3%; in experiment [4] (at 50.0 µM), 20.4%. Moreover, the growth inhibition was 7% in experiment [5] (setting [7]); 29% in experiment [5] (setting [8]); 24.4% in experiment [5] (at 50.0 µM); 3% in experiment [6] (setting [7]); 20% in experiment [6] (setting [8]); 30.7% in experiment [6] (at 50.0 µM).
As for `CC1(C)c2ccccc2-c2nc3ccccc3cc2C1Br` (stereo not given), the growth inhibition in experiment [1] (setting [7]) was -1%; in experiment [1] (setting [8]), 29%; in experiment [1] (at 50.0 µM), 37.6%; in experiment [2] (setting [7]), -4%; in experiment [2] (setting [8]), 26%; in experiment [2] (at 50.0 µM), 46.7%. Moreover, the growth inhibition in experiment [3] (setting [7]) is -4%; in experiment [3] (setting [8]) it was 23%; in experiment [3] (at 50.0 µM), 73.7% (active); in experiment [4] (setting [7]), -22%; in experiment [4] (setting [8]) it was 4%; in experiment [4] (at 50.0 µM), 44.3%. For the same molecule, the growth inhibition was 2% in experiment [5] (setting [7]); 59% in experiment [5] (setting [8]); 95% (active) in experiment [5] (at 50.0 µM); -1% in experiment [6] (setting [7]); 27% in experiment [6] (setting [8]); 70.5% (active) in experiment [6] (at 50.0 µM).
On to `Cc1cc(O)c(O)cc1C/C=C/c1ccccc1`, for which the growth inhibition in experiment [1] (setting [7]) is -1%; in experiment [1] (setting [8]), 92% (active); in experiment [1] (at 50.0 µM), 53.2%; in experiment [2] (setting [7]), 1%; in experiment [2] (setting [8]), 97% (active); in experiment [2] (at 50.0 µM), 26.7%. In addition, the growth inhibition in experiment [3] (setting [7]) was 5%; in experiment [3] (setting [8]) it was 97% (active); in experiment [3] (at 50.0 µM) it was 51.5%; in experiment [4] (setting [7]), -5%; in experiment [4] (setting [8]), 82% (active); in experiment [4] (at 50.0 µM), 42.5%. In addition, the growth inhibition in experiment [5] (setting [7]) is 0%; in experiment [5] (setting [8]), 96% (active); in experiment [5] (at 50.0 µM), 53.2%; in experiment [6] (setting [7]), -10%; in experiment [6] (setting [8]), 96% (active); in experiment [6] (at 50.0 µM), 40.6%.
Turning to `Cc1cc([N+](=O)[O-])cc(C)[n+]1[O-]`, the growth inhibition in experiment [1] (setting [7]) is 13%; in experiment [1] (setting [8]), 67%; in experiment [1] (at 50.0 µM) it was 82.5% (active); in experiment [2] (setting [7]), 0%; in experiment [2] (setting [8]) it was 12%; in experiment [2] (at 50.0 µM), 50.1%. Moreover, the growth inhibition in experiment [3] (setting [7]) was 17%; in experiment [3] (setting [8]), 80% (active); in experiment [3] (at 50.0 µM), 91.2% (active); in experiment [4] (setting [7]), 3%; in experiment [4] (setting [8]) it was 53%; in experiment [4] (at 50.0 µM), 44.8%. For the same molecule, the growth inhibition in experiment [5] (setting [7]) was 0%; in experiment [5] (setting [8]), -14%; in experiment [5] (at 50.0 µM), 6.55%; in experiment [6] (setting [7]), 20%; in experiment [6] (setting [8]) it was 60%; in experiment [6] (at 50.0 µM), 84.2% (active).
With `CN(C)Cc1cc(N=Nc2ccc(Cl)c(Cl)c2)ccc1O`, the growth inhibition in experiment [1] (setting [7]) is -16%; in experiment [1] (setting [8]), 46%; in experiment [1] (at 50.0 µM), 86.5% (active); in experiment [2] (setting [7]) it was -11%; in experiment [2] (setting [8]), 31%; in experiment [2] (at 50.0 µM), 64.4%. For the same molecule, the growth inhibition in experiment [3] (setting [7]) is -20%; in experiment [3] (setting [8]), 44%; in experiment [3] (at 50.0 µM), 82.7% (active); in experiment [4] (setting [7]) it was -31%; in experiment [4] (setting [8]) it was 34%; in experiment [4] (at 50.0 µM), 71.8% (active). Also, the growth inhibition in experiment [5] (setting [7]) was -33%; in experiment [5] (setting [8]), 40%; in experiment [5] (at 50.0 µM), 88.5% (active); in experiment [6] (setting [7]), 0%; in experiment [6] (setting [8]) it was 56%; in experiment [6] (at 50.0 µM), 84.7% (active).

These data come from PubChem BioAssay (NCI).
